Bioassay records from PubChem.
Myeloid diff MLP: induction of myeloid progenitor differentiation, primary screen, cell-based, flow cytometry, MLPCN library | ER-HoxA9 myeloid progenitors, lysozyme-GFP differentiation | calls only at 10 µM | hit rate 1% among 360,000 | AID 624256, 2012;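 active means normalized GFP-positive differentiation at or above the plate's own cutoff, the solvent-only control mean plus 3 SD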;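 further: cells exposed to compound for four days before flow analysis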
rCAG binder: binders of r(CAG) RNA repeats, primary screen, biochemical, fluorescence. r(CAG) RNA repeat, TO-PRO-1 dye displacement fluorescence. inhibition, % at 3 µM. hit rate 1.3% among 370,000. AID 651821, 2012;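 active means inhibition above the plate cutoff, the mean of all test compounds on that plate plus 3 SD, cut at about 35% in these data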;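 further: higher means more dye released from RNA so lower well fluorescence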
FAS TE block: FAS thioesterase domain inhibitors, primary screen, biochemical, fluorescence intensity, uHTS; Fatty acid synthase (Homo sapiens), P49327; recombinant FAS-TE, OMFH fluorogenic substrate, fluorescence endpoint; inhibition, % at 15 µM; hit rate 0.67% among 360,000; AID 602261, 2012;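 active means compounds whose normalised, plate-corrected inhibition of enzyme fluorescence in the single-dose primary screen is 50% or more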
MPTP block: mitochondrial permeability transition pore inhibitors, primary screen, biochemical, isolated mouse mitochondria, absorbance | Ca2+ swelling absorbance, 30 min | hit rate 1.4% among 360,000 | inhibition, % at 10 µM | AID 602449, 2012;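 active means inhibition of 50% or more, scaled per plate between neutral and stimulator controls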
GRIN3A LBD mod: binders of NR3A ligand-binding domain, primary screen, biophysical, differential scanning fluorimetry, uHTS. Glutamate receptor ionotropic, NMDA 3A (GRIN3A) ligand-binding domain. NR3A LBD differential scanning fluorimetry, Tm shift; 0% = protein alone, 100% = glycine-bound protein. Tm shift relative to glycine control, % at 25 µM. hit rate 2.5% among 340,000. AID 1259313, 2017;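 active means melting temperature shift of at least 10% of the positive control shift, at one fixed dose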
rCAG binder conf: small molecules binding CAG repeat RNA – biochemical, fluorescence, confirmation. shares compounds with rCAG binder. r(CAG) RNA repeat, TO-PRO-1 dye displacement fluorescence. inhibition, % at 3 µM. hit rate 70% among 4,300;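 active means inhibition above a per-plate cutoff, the mean inhibition of sample wells plus 3 SD, cut at about 35% in these data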;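 further: loss of TO-PRO-1 fluorescence as compound displaces dye from 1x1 AA loop RNA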
dCAG dye counter: displacement of TO-PRO-1 from CAG DNA duplex, counter-screen for rCAG RNA repeat binder project, biochemical, fluorescence, TO-PRO-1 dye, d(CAG) DNA oligo | shares compounds with rCAG binder | d(CAG) DNA oligo TO-PRO-1 dye displacement | inhibition, % at 3 µM | hit rate 94% among 4,300 | AID 652068, 2013;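 active means inhibition above its plate's cutoff, the mean test-well inhibition plus 3 SD, cut at about 4.8% in these data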;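 further: hits displace the dye from DNA and so lower well fluorescence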
DNA CAG DR: inhibitors of DNA CAG/GTC TO-PRO-1 complex, dose response, counter-screen for rCAG RNA repeat binder project, biochemical, fluorescence, TO-PRO-1 dye | IC50, µM | shares compounds with rCAG binder | hit rate 20% among 250 | DNA CAG/GTC duplex TO-PRO-1 dye displacement fluorescence; in the data active means IC50 below about 10 µM
Large screens that a line does not name were inactive (follow-up assays come after a bar, where shown). This is a sample that favours compounds with a hit; in the whole collection about 5.7% have one here.

COc1cc(OC)cc(-c2c(C#Cc3ccsc3)c3cc(-c4ccc5[nH]ccc5c4)ccc3n2C)c1	rCAG binder 37.0 | rCAG binder conf inactive | dCAG dye counter 21.5
CC1(C(=O)NS(=O)(=O)c2cccc(Cl)c2)CCN1C(=O)C1CCCCC1 (configuration not stated)	none (no result: GRIN3A LBD mod)
CCC(=O)OCCn1c(Br)nc2c1c(=O)[nH]c(=O)n2C	none
COc1nccnc1NS(=O)(=O)c1ccc(NC(=S)NC(=O)/C=C/c2ccc(F)cc2)cc1	rCAG binder 71 | rCAG binder conf 59 | dCAG dye counter 24
CC(C)N1Cc2nnn(Cc3ccccc3)c2-c2ccccc2S1(=O)=O	none (no result: Myeloid diff MLP, FAS TE block, MPTP block, GRIN3A LBD mod)
O=C(c1cc(O)c(O)c([N+](=O)[O-])c1)c1ccccc1F	rCAG binder 35.3 | rCAG binder conf 34.6 | dCAG dye counter 6.4
Cc1ccc(NC(=O)CSc2nnc(-c3ccccc3F)n2-c2ccccc2)c(C)c1	none (no result: Myeloid diff MLP, FAS TE block, MPTP block, GRIN3A LBD mod)
COc1cc([C@@H]2CC=C(C(=O)O)[C@H](c3ccc(C)cc3)N2S(=O)(=O)c2ccc(C)cc2)cc(OC)c1OC	rCAG binder 34.9 | rCAG binder conf 42.1 | dCAG dye counter 8.6
CCOc1ccc(-n2c(SCC(=O)Nc3ccc(S(=O)(=O)Nc4nccs4)cc3)nnc2-c2ccncc2)cc1	rCAG binder 69.5 (no result: Myeloid diff MLP, FAS TE block, MPTP block, GRIN3A LBD mod) | rCAG binder conf 58.7 | dCAG dye counter 26.4
O=C(CSc1nc(=O)n(CCCN2CCOCC2)c2c1CCCC2)Nc1cccc(Cl)c1	none
COc1cc(/C=C(\C#N)C(=O)Nc2cccc(C(=O)O)c2)ccc1OCc1ccc(C)cc1	none
Cc1cc(NC(=O)c2ccc(Cl)cc2)no1	none
Cc1n[nH]c(C)c1S(=O)(=O)NCCc1cccc(F)c1	none (no result: Myeloid diff MLP, FAS TE block, MPTP block, GRIN3A LBD mod)
O=C(NCCc1ccc(F)cc1)c1ccncc1	Myeloid diff MLP inconclusive
COc1ccc(C(=O)N2CCCC(Nc3ccc(F)cc3)C2)cc1F (configuration not stated)	none
Cc1ccccc1S(=O)(=O)NC(=O)C1(C)CCN1C(=O)Cc1ccc(C(C)(C)C)cc1 (configuration not stated)	rCAG binder 40 (no result: GRIN3A LBD mod) | rCAG binder conf inactive | dCAG dye counter 8.7
O=C(CCN1C(=O)/C(=C/c2cccs2)SC1=S)Nc1ccc(C(=O)O)c(O)c1	rCAG binder 93 | rCAG binder conf 80 | dCAG dye counter 50
C=CCOc1ccc(/C=C2\SC(=S)N(NS(=O)(=O)c3ccccc3)C2=O)cc1	rCAG binder 88 | rCAG binder conf 79 | dCAG dye counter 46
Cc1ccc(-c2csc(NC(=O)c3ccccc3F)c2C(=O)O)cc1	rCAG binder 42 | rCAG binder conf inactive | dCAG dye counter 4.6
Cc1ccc(S(=O)(=O)Nc2ccc3cn[nH]c3c2)c(C)c1	none
Cc1ccnc(NS(=O)(=O)c2ccc(NC(=O)c3cc(-c4ccc(Br)cc4)nc4ccccc34)cc2)n1	rCAG binder 39 | rCAG binder conf 72 | dCAG dye counter 33 | DNA CAG DR inactive
COc1ccc2c(C)cc(SCC#N)nc2c1	none (no result: rCAG binder)
CCc1nnc(NS(=O)(=O)c2ccc(N3C(=O)C4CC=C(Cl)CC4C3=O)cc2)s1 (configuration not stated)	rCAG binder 49 | rCAG binder conf inactive | dCAG dye counter 7.6
O=C(O)CCC(=O)N1N=C(c2ccc(Br)cc2)CC1c1ccc(Br)cc1 (configuration not stated)	rCAG binder 38.5 | rCAG binder conf 51.2 | dCAG dye counter 14.1
NC(N)=NC(=O)c1nc(Cl)c(N2CCCCCC2)nc1N	none
CC(C)(Sc1ccc(CCN(CCCCC2CCCCC2)C(=O)NC2CCCCC2)cc1)C(=O)O	rCAG binder 48.7 | rCAG binder conf 54.6 | dCAG dye counter 16.9 | DNA CAG DR inactive
Cc1cccc(C2=NN(c3ccccc3)[C@@H](C(=O)N3CCOC3=O)[C@@H]2c2ccccc2)c1	none
CCCCNC(=O)c1ccc2nc(-c3ccco3)c(-c3ccco3)nc2c1	rCAG binder 62 | rCAG binder conf inactive | dCAG dye counter 5.8
CCOc1ccc(-n2c(COc3ccc(Cl)cc3)nnc2SCC(=O)Nc2ccc(OCc3ccccc3)cc2)cc1	none (no result: Myeloid diff MLP, FAS TE block, MPTP block, GRIN3A LBD mod)
O=C(O)Cc1ccc(N2N=C(c3ccccc3)CC2=O)cc1	rCAG binder 67.7 (no result: GRIN3A LBD mod) | rCAG binder conf inactive | dCAG dye counter 6.0
CCC(Sc1nc2ccsc2c(=O)n1Cc1ccc(C(=O)O)cc1)C(=O)Nc1ccc(C)c(Cl)c1 (configuration not stated)	rCAG binder 74.0 | rCAG binder conf 79.5 | dCAG dye counter 48.7
CCc1nnc(NS(=O)(=O)c2ccc(NC(=O)C(c3ccccc3)c3ccccc3)cc2)s1	rCAG binder 84 | rCAG binder conf 72 | dCAG dye counter 34 | DNA CAG DR 9.2
COC(=O)c1ccc(-c2nc3cc(Cl)c(N)cc3s2)cc1	none
CCn1cc(/C=N/NC(=O)c2ccc3c(c2)OCO3)cn1	none
O=C(O)c1cc(-c2cccc([N+](=O)[O-])c2)n[nH]1	none
CCC(NC(=O)Cc1c(C)c2ccc(OC)c(C)c2oc1=O)C(=O)NC(Cc1ccc(Cl)cc1)C(=O)O (configuration not stated)	rCAG binder 36 | rCAG binder conf 41 | dCAG dye counter 8.8
COc1cc(NS(=O)(=O)c2ccc(NC(=O)COc3ccccc3Cl)cc2)nc(OC)n1	rCAG binder 64.5 (no result: Myeloid diff MLP, FAS TE block, MPTP block) | rCAG binder conf 38.4 | dCAG dye counter 12.2
Cc1cccc2c(N=NC(=O)c3ccc(NS(=O)(=O)c4cccs4)cc3)c(O)[nH]c12	rCAG binder 42 | rCAG binder conf 72 | dCAG dye counter 30
CCc1nnc(NS(=O)(=O)c2ccc(NC(=O)/C=C/c3ccccc3Cl)cc2)s1	rCAG binder 86 | rCAG binder conf 82 | dCAG dye counter 54
C/C(=N\NC(=O)c1ccn(C)n1)c1cccc(NC(=O)c2ccc(C)s2)c1	none
CCc1nnc(NS(=O)(=O)c2ccc(NC(=O)c3cccc(Cl)c3)cc2)s1	rCAG binder 54 | rCAG binder conf 50 | dCAG dye counter 10 | DNA CAG DR inactive
